# In the library only some 11% were active in any assay of this set; here they are far more common.
# RGS12 GoLoco inh: blocks human Gai1 binding to RGS12 GoLoco peptide, red readout | Gai1:RGS12 GoLoco peptide FP, rhodamine, 10 min | Potency, µM (top dose mostly 61.6 µM), inactives show at the highest dose activity, negative = inhibition, most hits filed as inhibitors | 0.44% of 230,000 active | AID 880; active means well fitted inhibition curve with a large enough effect, not every such curve was filed as active; inactive means no such curve, though single readings can be large or run the other way; further: potency means the concentration at half of the fitted maximal effect; on the % scale 0 is the no-effect control and ±100 the full control effect; nearly all actives have a fitted effect of over 30% in size
# HTT ATP protect: cytoprotection in Huntington HTT-Q103 PC12 cell model | Potency, µM (highest dose often 56.4 µM), without a hit: cytoprotection (ATP increase), usual class: activators | 0.14% of 230,000 active | PC12 HTT-Q103 induced, cytoprotection, ATP luminescence, 40 h | AID 1471; active means well fitted curve in the direction sought with a large enough effect; inconclusive means small, poorly fitted or top-dose-only effect, or another doubt; inactive means no such curve, though single readings can be large; an effect the other way counts as inactive or inconclusive; further: potency means the concentration at half of the fitted maximal effect; % of control where 0% means no effect; nearly all actives have a fitted effect of over 45% in size
#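 Rat PC12, Q103 Htt exon1-GFP fusion, ecdysone promoter; tebufenozide inducer 100 nM final; compound titration; qHTS, 1500 cells/well; ATPlite luminescent read.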
# ALDH1A1 inh: blocks purified human ALDH1A1 activity; P00352; Purified ALDH1A1, NADH fluorescence, propionaldehyde substrate; Potency, µM (titrated, usually from 75.3 µM), for inactives: at the top dose activity, negative = inhibition, usual class: inhibitors; 7.3% of 220,000 active;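 further: potency means the concentration at half of the fitted maximal effect; plate controls were no enzyme wells and a reference inhibitor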
# Target sequence (P00352 whole entry, looked up): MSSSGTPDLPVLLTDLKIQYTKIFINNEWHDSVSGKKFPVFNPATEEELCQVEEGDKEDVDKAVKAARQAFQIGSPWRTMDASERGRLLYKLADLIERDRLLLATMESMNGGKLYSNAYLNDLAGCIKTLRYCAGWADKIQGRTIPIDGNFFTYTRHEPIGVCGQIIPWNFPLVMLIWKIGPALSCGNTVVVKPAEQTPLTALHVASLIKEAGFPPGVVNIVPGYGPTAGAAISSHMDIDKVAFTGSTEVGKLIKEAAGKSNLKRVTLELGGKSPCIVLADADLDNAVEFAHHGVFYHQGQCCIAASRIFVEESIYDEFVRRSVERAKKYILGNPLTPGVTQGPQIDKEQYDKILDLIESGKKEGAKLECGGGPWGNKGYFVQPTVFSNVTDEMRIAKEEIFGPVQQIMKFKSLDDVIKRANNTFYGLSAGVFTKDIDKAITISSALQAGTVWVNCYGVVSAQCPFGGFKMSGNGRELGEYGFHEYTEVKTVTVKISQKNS
# PNC assembly inh: blocks assembly of the perinucleolar compartment | PC3M PTB-GFP, PNC prevalence imaging, 16 h; hits give low values | activity change (PNC), negative = inhibition, % at 10 µM | 3.1% of 140,000 active;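 active means readout at or below -70, meaning at least 70% loss of cells showing the perinucleolar compartment, a nuclear body marking cancer cells; inconclusive means readout between -30 and a set limit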;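 further: plate controls were DMSO wells for no effect and camptothecin positive control wells for full effect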
#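 Compounds are pinned in duplicate onto adhered PC3M cells stably expressing GFP-tagged PTB and incubated 16 h at 37 C. Cells are then fixed, nuclei stained with Hoechst, and PNC-positive cells counted.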
# HPGD block: inhibitors of human 15-hydroxyprostaglandin dehydrogenase (HPGD); purified HPGD, NADH fluorescence kinetic, PGE2 substrate; Potency, µM, for inactives: at the highest dose activity change, negative = inhibition, actives largely listed as inhibitors; P15428; AID 894; 4.3% of 150,000 active; further: potency means the concentration at half of the fitted maximal effect; on the % scale 0 is the no-effect control and ±100 the full control effect
# Target sequence (P15428 whole entry, looked up): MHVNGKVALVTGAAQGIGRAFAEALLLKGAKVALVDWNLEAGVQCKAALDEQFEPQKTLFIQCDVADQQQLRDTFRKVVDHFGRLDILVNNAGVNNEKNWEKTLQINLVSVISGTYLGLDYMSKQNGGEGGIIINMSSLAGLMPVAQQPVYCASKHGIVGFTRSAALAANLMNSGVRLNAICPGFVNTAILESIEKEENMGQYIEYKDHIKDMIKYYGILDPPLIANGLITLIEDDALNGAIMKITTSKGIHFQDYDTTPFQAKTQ
#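 20 nM HPGD preincubated 15 min at room temperature with compound in 50 mM Tris-HCl pH 8, 0.01% Tween 20. Started with 1 mM NAD+ and 30 uM prostaglandin E2; NADH fluorescence (360/450 nm) read 5 times over 30-s intervals, last minus first.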
# HTT aggregate: mutant huntingtin aggregation inhibition. Potency, µM (titrated, usually from 46.1 µM), without a hit: at the top dose activity change, negative = inhibition, usual class: inhibitors. PC12 HttQ103-GFP aggregates, Acumen cytometry, 40 h. 1.1% of 220,000 active; active means well fitted curve in the direction sought with a large enough effect; inconclusive means small, poorly fitted or top-dose-only effect, or another doubt; inactive means no such curve, though single readings can be large; an effect the other way counts as inactive or inconclusive; further: potency means the concentration at half of the fitted maximal effect; on the % scale 0 is the no-effect control and ±100 the full control effect; nearly all actives have a fitted effect of over 60% in size
#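 Quantitative HTS on tebufenozide-induced (100 nM) PC12 cells stably expressing polyQ103 Huntingtin exon 1–GFP. Reduction of bright GFP aggregates, detected by laser scanning cytometry after lysis, identified actives across the titration.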
# * marks the source's active call; other numbers are inactive results; ? = inconclusive; nt = not tested or not shown; [ ] = another dose, or the depositor's remark. Unless noted, the call rests on the fitted dose curve; in most records, active means well fitted inhibition curve with a large enough effect (not every such curve was filed as active); inconclusive means small, poorly fitted or top-dose-only effect, or another doubt; inactive means no such curve, though single readings can be large or run the other way.
SMILES,RGS12 GoLoco inh,HTT ATP protect,ALDH1A1 inh,PNC assembly inh,HPGD block,HTT aggregate
COc1ccc(/C=C2\COc3ccccc3C2=O)cc1OC,7%,33%[0.074 µM],?,?,?,-6%
CCCCCCC(=O)Nc1ccc(C(=O)N2CCCC2)cc1,-9%,-13%,?,?,4µM*,1%
S=C(c1ccc(-c2ccc(Cl)c(Cl)c2)o1)N1CCOCC1,32%,-11%[10 µM],8.9µM*,5,25µM*,4%
O=S(=O)(c1ccccc1)c1nc(-c2ccco2)oc1NCCN1CCOCC1,14%,-13%[10 µM],14µM*,27,-18%,-4%
O=C(CN1CCN(CC(=O)Nc2ccccc2Cl)CC1)Nc1ccc2c(c1)OCCO2,4%,-39%,7.9µM*,-100*,-8%,0%
CC1CCc2sc(C(=O)Nc3ccc(C(N)=O)cc3)cc2C1 (configuration not stated),4%,5%[10 µM],?,nt,nt,4%[9.22 µM]
CCCCCN1N=C(C)CC1=O,-3%,-18%,0.63µM*,nt,nt,10%
O=C1COc2ccc(C(=O)CSc3nnc(-c4cccs4)n3Cc3ccccc3)cc2N1,14%,-21%[0.074 µM],?,-29,-24%,5%
Cc1cc(OCC(=O)N2CCCC2)ccc1Cl,-10%,-9%[10 µM],-7%,?,-25%,-5%
O=[N+]([O-])c1ccc(-c2nc(C(Cl)Cl)c3ccccc3n2)cc1,1%,-86%[10 µM],nt,nt,nt,1.8µM*
O=C(CCS(=O)(=O)c1cccc2nsnc12)N1CC(=O)N(CCc2ccccc2)C(=O)C1,8%,9%[10 µM],22µM*,?,-22%,-15%
NC[C@H]1O[C@@H](n2cnc3c(=O)[nH]c(N)nc32)[C@@H](O)[C@@H]1O,2%[14.2 µM],0%[10 µM],3%[13.5 µM],nt,-7%,nt
CC(C)=C[C@H]1[C@@H](COC(=O)c2cc3c(cc2Cl)OCO3)C1(C)C,-2%[14.2 µM],8%[10 µM],-2%[13.5 µM],nt,-18%,nt
CN(C)S(=O)(=O)Oc1cccc(C(=O)Nc2cccc(Cl)c2)c1,3%,33%,0.79µM*,26,-22%,-25%
CC(=O)O[C@@H]1C(CO[Si](C)(C)C(C)(C)C)=C(Br)C(=O)[C@@H]2O[C@]12C,0%,-95%,-11%,nt,?,nt
COc1ccc(C/C(C)=N/NS(=O)(=O)c2ccc(Br)cc2)cc1,-1%,2%,2.8µM*,nt,nt,10%
Cc1ccc(C)n1-c1cccc(NC(=O)c2ccccc2)c1,7%,8%[0.074 µM],12%,28,-10%,18%
CC(C)C(NC(=O)c1ccccc1F)C(=O)Nc1nccs1 (configuration not stated),-4%,3%,8%,nt,nt,?
CCCCCn1c(=O)[nH]c2cc(C(=O)NCCc3ccc(OC)c(OC)c3)ccc2c1=O,-4%,8%,-4%,5,-14%,-5%
N#Cc1ccc(NC(=O)CNc2cc(S(=O)(=O)N3CCOCC3)ccc2NCC2CCCO2)cc1 (configuration not stated),25%,-24%,18µM*,nt,nt,9%
S=c1[nH]nc(-c2ccc(Cl)cc2)n1/N=C/c1ccco1,9%,8%[10 µM],nt,nt,nt,-3%[9.22 µM]
CC(=O)OC1CC[C@]2(C)C(=CCC3C4CCC(C(C)CCCC(C)C)[C@]4(C)CCC32)C1 (some centres not stated),1%,nt,1%,nt,-1%,nt
CO[C@H]1COC(=O)C/C=C\[C@H](C)[C@@H](OC)COC(=O)[C@H](C)COC(=O)C/C=C\[C@@H]1C,nt,-7%[10 µM],-5%[13.5 µM],nt,nt,nt
COc1ccc(C=O)cc1COc1ccc(C)cc1[N+](=O)[O-],37%,-35%,10µM*,?,-23%,16%
CCOC(=O)c1cnn(-c2ccccc2)c1-n1cccc1,-2%,-8%,0%,12,-8%,7%
SMILES,RGS12 GoLoco inh,HTT ATP protect,ALDH1A1 inh,PNC assembly inh,HPGD block,HTT aggregate
COc1ccc(-c2nc3c(c4c2C[C@H](c2ccccc2)OC4)CN(S(=O)(=O)c2ccc(Cl)c4nonc24)CC3)c(C)c1,8%[14.2 µM],-5%[10 µM],?,nt,-3%,nt
CCCNC(=O)c1ccc(CN2CCc3ccccc3C2)cc1,1%,23%[10 µM],-3%,-21,-28%,6%
Cc1cc(S(=O)(=O)N2CCN(c3c(C)cccc3C)CC2)ccc1F,-4%,8%[0.074 µM],?,-8,-14%,?
O=C(C[n+]1cc(Br)cc(Br)c1)c1cccc([N+](=O)[O-])c1,-9%,17%[10 µM],4µM*,nt,nt,5%
COc1ccc(C(=O)c2sc(Nc3ccccc3)c(C(=O)Nc3ccc(OC)c(OC)c3)c2N)cc1,-10%,-1%,18µM*,36,-14%,4%
Cc1ccc(SCC2=NN(c3nc(C)cc(C)n3)C(=O)C2)cc1,6%,7%,-2%,nt,nt,9%
CCCCC/C=C\C/C=C\CCCCCCCC(=O)NCCCC(=O)O,1%,21%,10%,nt,-1%,nt
COc1ccc(/C=C/c2cc(-c3ccc(C)cc3)o[n+]2C)cc1,11%,-69%,?,-21,?,4.5µM*
CC(C)Cn1nnnc1S(=O)(=O)Cc1ccccc1,5%,-26%,11%,nt,-8%,nt
CC(C)OC(=O)[C@@H]1CC[C@H](C)[C@@H](CCCC=O)O1,3%,nt,1%,nt,-9%,nt
CCOC(=O)N1CCN(C(=O)c2cc(-c3ccc(OCC)cc3)nc3ccccc23)CC1,4%,-118%,?,-95*,?,-15%
O=C(CN(C(=O)CSc1nc2ccccc2o1)c1cccc(F)c1)NC1CCCCC1,-1%,-37%,6%,-5,-4%,6%
COC(=O)C/C=C\[C@@H](C)[C@@H](/C=N\O[C@@H](C)c1cn([C@H](CO)Cc2ccccc2)nn1)NS(=O)(=O)c1ccc(C)cc1,nt,-4%[10 µM],4%[13.5 µM],nt,nt,nt
Oc1ccc(CN2CCN(Cc3ccccc3)CC2)c2cccnc12,-14%,-4%,1%,?,-19%,3%
CCOc1ccc(NC(=O)c2ccccc2OC)cc1,2%,-74%,5%,?,-18%,8%
Cc1cc(=O)c2ccccc2n1Cc1ccccc1,14%,15%[10 µM],-5%,nt,nt,18%[9.22 µM]
CCOC(=O)CNC(=O)O[C@@H]1C(=O)c2cc(Br)ccc2O[C@H]1c1cccc(OC)c1,0%,-15%,-1%,nt,-5%,nt
O=C(CN(Cc1ccccc1)S(=O)(=O)c1ccccc1)N/N=C/c1ccc2c(c1)OCO2,-6%,-48%,?,7,11µM*,-7%
Cc1ccc(-n2c(CCC(=O)O)ccc2-c2cccs2)cc1,-11%,-1%,?,?,-20%,17%
COc1ccc(CC(=O)NNc2ncnc3c2cnn3Cc2ccccc2)cc1OC,5%,1%[10 µM],10µM*,nt,nt,-15%[9.22 µM]
CCCSC1=C(C#N)C2(CCCCC2)C(C#N)=C(N)N1,12%,-12%[10 µM],2µM*,nt,nt,1%[9.22 µM]
Cc1cc(Nc2ccccc2C(=O)O)nc2nc3ccccc3c(=O)n12,6%,21%[10 µM],?,-90*,-2%,-6%
COc1ccc2c(c1)-c1nc(/N=C/c3ccc(O)c(OC)c3)sc1CC2,-15%,10%[10 µM],25µM*,-8,-26%,-10%
COc1ccc(OC)c(-c2c(C#N)c(N)nc3c2c(=O)nc2sccn23)c1,-4%,-2%,-2%,nt,nt,14%
Cc1cc(OCC(=O)C(C)(C)C)c2c(C)c(C)c(=O)oc2c1,-4%,-18%[10 µM],?,-100*,10%,6%
Cc1nn(-c2ccccc2)c(C)c1/C=N/NC(=O)c1cc(-c2cccs2)[nH]n1,0%,-70%[10 µM],-9%,-115*,-14%,-13%
